SMN2 splice up = increases expression of the SMN2 splice variant; Potency, µM (doses to about 46.1 µM), for the others: at the highest dose activity change, positive = activation, hits mostly activators; 210,000 compounds, 2.8% hits; HEK293 SMN2-luciferase splicing reporter, luminescence, 30-36 h; note: % of control where 0% means no effect; nearly all actives have a fitted effect of over 55% in size
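HEK293 cells carry an SMN2 minigene-luciferase reporter in which exon 7 inclusion puts luciferase in frame. Cells were seeded at 2000 cells/well, attached for 10-12 hours, then exposed to compounds for 30-36 hours at 37C before ONE-Glo luminescence.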
NPC1 prom act = activators of NPC1 promoter | 320,000 compounds, 2.4% hits | Huh7 NPC1 promoter luciferase reporter, 24 h | Potency, µM (highest dose often 9.22 µM), without a hit: at the highest dose activation, actives largely listed as activators; note: % of control where 0% means no effect; nearly all actives have a fitted effect of over 60% in size
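Quantitative HTS used a cell-based reporter: Huh7 cells stably bearing the NPC1 promoter upstream of luciferase were treated with compounds for 24 h, and promoter activation was read as luminescence.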
FLuc counter = counter-screen for miR-21 project: firefly luciferase inhibitors or activators | Potency, µM (top dose mostly 57.5 µM), for inactives: top-dose activity change, negative = inhibition, hits mostly inhibitors | AID 588342 | 360,000 compounds, 6.9% hits | purified FLuc, Km substrates, luminescence inhibition | P08659;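 note: plate controls were vehicle for no effect and reference inhibitor for full effect; nearly all actives have a fitted effect of over 55% in size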
Target sequence (P08659 whole entry, looked up): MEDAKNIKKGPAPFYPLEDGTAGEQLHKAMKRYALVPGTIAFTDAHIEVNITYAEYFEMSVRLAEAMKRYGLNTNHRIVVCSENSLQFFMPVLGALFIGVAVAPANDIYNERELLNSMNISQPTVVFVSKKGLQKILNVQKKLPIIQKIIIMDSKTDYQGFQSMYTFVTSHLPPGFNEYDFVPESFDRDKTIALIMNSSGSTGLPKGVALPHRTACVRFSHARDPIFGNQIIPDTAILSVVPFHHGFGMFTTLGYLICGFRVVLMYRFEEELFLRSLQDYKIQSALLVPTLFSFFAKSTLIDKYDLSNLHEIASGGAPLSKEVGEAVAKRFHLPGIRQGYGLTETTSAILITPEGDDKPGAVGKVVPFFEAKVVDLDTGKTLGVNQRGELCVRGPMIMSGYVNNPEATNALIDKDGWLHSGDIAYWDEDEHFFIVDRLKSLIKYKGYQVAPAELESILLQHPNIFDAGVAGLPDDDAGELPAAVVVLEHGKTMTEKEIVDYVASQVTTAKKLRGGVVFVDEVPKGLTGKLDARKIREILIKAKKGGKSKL
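Purified P. pyralis luciferase, 10 nM final, with Km-level 10 uM D-luciferin and 10 uM ATP in 50 mM Tris acetate pH 7.5, 10 mM Mg acetate, 0.01% Tween-20, 0.05% BSA; 6-point qHTS titration about 60 µM downward; luminescence read.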
ELG1 DNA repair = ELG1-dependent DNA repair inhibition. HEK293T ELG1-luciferase reporter, luminescence, 16 h; DNA damage induced by 5-fluorouridine. Potency, µM (doses to about 46.1 µM), for the others: at the top dose activity change, negative = inhibition, hits mostly inhibitors. 330,000 compounds, 2.3% hits. AID 504467; note: % is set by controls: 0 for no effect and ±100 for the full control effect; nearly all actives have a fitted effect of over 55% in size
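Luminescence from the luciferase reporter, measured 30 min after ONE-Glo reagent at room temperature, was the read-out. Beforehand, 2,000 cells per well were exposed for 16 hr at 37 °C to 5-fluorouridine together with compound or vehicle.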
Rab9 prom act = Rab9 promoter activation. 320,000 compounds, 2.8% hits. Huh7 Rab9 promoter-luciferase reporter, luminescence, 24 h. Potency, µM (doses to about 9.22 µM), for inactives: at the top dose activation, negative = inhibition, hits mostly activators; note: % of control where 0% means no effect; nearly all actives have a fitted effect of over 60% in size
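Measured in stably transfected Huh7 cells bearing a Rab9 promoter–luciferase construct: 24 h compound treatment at 37 °C, followed by luminescence detection.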
ELG1 genotoxic = genotoxicity induction in ELG1-luciferase HEK293T cells; HEK293T ELG1-luciferase reporter, luminescence, 16 h; Potency, µM (titrated, usually from 46 µM), without a hit: top-dose activity change, positive = activation, usual class: activators; 330,000 compounds, 1.3% hits; AID 504466; note: % of control where 0% means no effect; nearly all actives have a fitted effect of over 60% in size
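Quantitative HTS format in 1536-well plates. HEK293T ELG1-luciferase reporter cells receive test compound and are incubated 16 hr at 37 °C, 5% CO2; ONE-Glo added, 30 min room temperature, then luminescence read.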
An asterisk follows results filed as active. Shown are actives, neighbours in structure and some others; about 9.2% of the full set was active somewhere. Calls come from the whole dose curve; as a rule, active = well fitted curve in the direction sought with a large enough effect; inconclusive = small, poorly fitted or top-dose-only effect, or another doubt; inactive = no such curve, though single readings can be large; an effect the other way counts as inactive or inconclusive. Potency is the fitted concentration of half-maximal effect.

What do the screens show for `Cc1ccc(C(=O)Nc2nc3ccccc3c(=O)s2)cc1`?
SMN2 splice up: inconclusive; NPC1 prom act: inconclusive; FLuc counter: 0.76µM*; ELG1 DNA repair: inconclusive; Rab9 prom act: 1.3µM*; ELG1 genotoxic: inconclusive

How did Cc1cc(OCC(=O)Nc2ccc(N3CCCC3)cc2)cc(C)c1Cl do in these assays?
SMN2 splice up: -11%; NPC1 prom act: -2%; FLuc counter: 2%; ELG1 DNA repair: -5%; Rab9 prom act: 2%; ELG1 genotoxic: -3%

What do the screens show for `Cn1cnnc1SCC(=O)Nc1ccc(N2CCCCC2)cc1`?
NPC1 prom act: 17%; FLuc counter: 13µM*; ELG1 DNA repair: inconclusive; Rab9 prom act: 15%; ELG1 genotoxic: 8%

How did COc1cc(C(=O)NCC(c2ccc3c(c2)OCO3)N2CCOCC2)cc(OC)c1OC (stereo not given) do in these assays?
FLuc counter: 2%

Results for O=C(Nc1ccncc1)c1ccc(Cl)c(Cl)c1 ?
NPC1 prom act: 1%; FLuc counter: -16%; ELG1 DNA repair: -8%; Rab9 prom act: 0%; ELG1 genotoxic: 5%

Results for Cc1cccc(NC(=O)Nc2ccc3c(c2)CCC3)c1 ?
NPC1 prom act: 2µM*; FLuc counter: 3µM*; ELG1 DNA repair: inconclusive; Rab9 prom act: 1.8µM*; ELG1 genotoxic: inconclusive

What do the screens show for `Cc1ccc(-c2[nH]ncc2/C=N/n2c(C)nc3ccccc3c2=O)cc1`?
NPC1 prom act: -1%; FLuc counter: -5%; ELG1 DNA repair: 9.2µM*; Rab9 prom act: -11%; ELG1 genotoxic: -6%

What do the screens show for `COc1ccc(CNCCc2ccc(Cl)cc2)cc1OCc1ccccc1`?
SMN2 splice up: -54%; NPC1 prom act: -5%; FLuc counter: 3%; ELG1 DNA repair: 15µM*; Rab9 prom act: -14%; ELG1 genotoxic: -12%

How did O=C(Nc1ccccc1C(F)(F)F)c1cc(-c2ccc3c(c2)OCCO3)on1 do in these assays?
FLuc counter: 0.38µM*

How did COc1cccc(Oc2ccc(S(=O)(=O)N3CCCC3)cc2[N+](=O)[O-])c1 do in these assays?
NPC1 prom act: -3%; FLuc counter: 0%; ELG1 DNA repair: inconclusive; Rab9 prom act: 6%; ELG1 genotoxic: -7%

What do the screens show for `CCN(CC)C(=O)c1ccc2c(c1[N+](=O)[O-])C(=O)c1ccccc1C2=O`?
SMN2 splice up: 13µM*; NPC1 prom act: 2.8µM*; FLuc counter: 3%; ELG1 DNA repair: inconclusive; Rab9 prom act: 2.2µM*; ELG1 genotoxic: inconclusive

What do the screens show for `COc1ccc(/C=C(\NC(=O)c2ccc(C)cc2)C(=O)NCCCn2ccnc2)cc1`?
NPC1 prom act: 1%; FLuc counter: -1%; ELG1 DNA repair: 0%; Rab9 prom act: -1%; ELG1 genotoxic: 0%

Results for CCOC(=O)CCNC(=O)Nc1ccc2nc(C)n(Cc3ccc(Cl)cc3)c(=O)c2c1 ?
SMN2 splice up: -13%; NPC1 prom act: -2%; FLuc counter: 1%; ELG1 DNA repair: 15µM*; Rab9 prom act: 4%; ELG1 genotoxic: 3%

Results for CC(C)C[C@H](NC(=O)c1nc[nH]c1C(=O)NCc1ccc(CNC(=O)OC(C)(C)C)cc1)C(=O)OC(C)(C)C ?
NPC1 prom act: -3%; FLuc counter: 1%; ELG1 DNA repair: inconclusive; Rab9 prom act: 0%; ELG1 genotoxic: -7%

Results for COc1ccc(CCNS(=O)(=O)c2ccc3oc(C(=O)O)c(C)c3c2)cc1OC ?
SMN2 splice up: 9%; NPC1 prom act: -7%; FLuc counter: 1%; ELG1 DNA repair: 6%; Rab9 prom act: 0%; ELG1 genotoxic: -1%

What do the screens show for `Cc1ccc(C(=O)COC(=O)COc2ccccc2[N+](=O)[O-])s1`?
NPC1 prom act: 0%; FLuc counter: -17%; ELG1 DNA repair: 7%; Rab9 prom act: 1%; ELG1 genotoxic: 0%

Source: PubChem (National Center for Advancing Translational Sciences (NCATS))
